Inconclusive results are not listed. Active and inactive are the calls of the source. Unless noted, calls follow the shape of the dose curve; as a rule, active = well fitted curve in the direction sought with a large enough effect; inconclusive = small, poorly fitted or top-dose-only effect, or another doubt; inactive = no such curve, though single readings can be large; an effect the other way counts as inactive or inconclusive.
Legend:
[1] = Natriuretic polypeptide receptor (hNpr1) antagonism - Pilot counterscreen GloSensor control cell line (AID 1347045; calls by dose curve; also: series mostly up to about 38 µM)
Method in brief: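 Control counterscreen: luciferase cGMP-biosensor HEK293 cells (no Npr1) received compound for 30 min at room temperature after GloSensor substrate loading. Luminescence was measured before and 20 min after soluble guanylyl cyclase activation by 50 uM nitroprusside.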

[2] = biological target: Atrial natriuretic peptide receptor 1 (Homo sapiens) (UniProt P16066); assay: Natriuretic polypeptide receptor (hNpr1) antagonism - Pilot screen (AID 1347049; calls by dose curve;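 also: HEK293 cells with hNpr1 and GloSensor cGMP luciferase stimulated by 0.1 nM hNppA; agonist-evoked cGMP luminescence read 20 min after hNppA addition; series mostly up to about 58 µM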)
Method in brief: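 Receptor antagonism read as cGMP-dependent luminescence in hNpr1/pGS-40F HEK293 cells: pre-read after 30 min compound exposure, post-read 20 min after hNppA agonist at 0.1 nM final, all at room temperature, protected from light; A-71915 titration as control.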

[3] = biological target: Atrial natriuretic peptide receptor 2 (Homo sapiens) (UniProt P20594); assay: Natriuretic polypeptide receptor (hNpr2) antagonism - Pilot subtype selectivity assay (AID 1347050; calls by dose curve)
Method in brief: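 Antagonist mode: compounds (LOPAC1280, seven 1:5 dilutions) added 30 min before 1 nM hNppC stimulation of hNpr2-HEK293 cGMP-sensor cells; luminescence read before and 20 min after agonist at ambient temperature.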

[4] = NS1 protein of Zika virus - qHTS assay to identify small molecule inhibitors in human HEK 293 cells (AID 1347053); also: series mostly up to about 46 µM; nearly all actives have a fitted effect of over 55% in size
Method in brief: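 Compound-treated (1 h pre-infection) HEK 293 cells infected with ZIKV MR766, MOI = 0.5; after 24 h at 37 C, NS1 read by TR-FRET; data normalized to uninfected and infected controls.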

[5] = biological target: T1, Tyrosine-protein phosphatase non-receptor type substrate 1 (Homo sapiens) + Leukocyte surface antigen CD47 (Homo sapiens) (UniProt P78324+Q08722); assay: CD47-SIRPalpha protein protein interaction - LANCE assay qHTS validation (AID 1347057; active = well fitted curve in the direction sought with a large enough effect in the signal ratio, with a control signal flat, not every such curve was filed as active; the % refers to the signal ratio; also: series mostly up to about 38 µM)
Method in brief: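 Inhibition of soluble CD47/SIRPalpha ectodomain association by titrated compounds, measured as 665/615 nm time-resolved FRET ratio after sequential 30 min room-temperature incubations.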

[6] = biological target: T1, Tyrosine-protein phosphatase non-receptor type substrate 1 (Homo sapiens) + Leukocyte surface antigen CD47 (Homo sapiens); assay: CD47-SIRPalpha protein protein interaction - HTRF assay qHTS validation (AID 1347058; active = well fitted curve in the direction sought with a large enough effect in the signal ratio, not every such curve was filed as active; the % refers to the signal ratio; also: series mostly up to about 38 µM)
Method in brief: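 Soluble extracellular domains (6His-CD47, Avi-tag-biotinylated SIRPalpha) in PBS pH 7.4 with 0.05% IGEPAL CA-630. Compounds were preincubated 30 min at RT with CD47 and anti-His-Eu, then SIRPalpha and SAV-XL665 were added. TR-FRET 665/615 ratio.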

[7] = biological target: T1, Tyrosine-protein phosphatase non-receptor type substrate 1 (Homo sapiens) + Leukocyte surface antigen CD47 (Homo sapiens); assay: CD47-SIRPalpha protein protein interaction - Alpha assay qHTS validation (AID 1347059);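 also: bead proximity luminescence from CD47 binding SIRPalpha after compound preincubation with SIRPalpha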
Method in brief: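 AlphaScreen signal between CD47-His (12.5 nM) and biotin-SIRPalpha (25 nM) soluble extracellular domains, bead-captured via Ni-NTA and streptavidin. Compounds, in 7-point titrations, met SIRPalpha 30 min before CD47; PBS pH 7.4 with 0.05% IGEPAL.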

[8] = biological target: Parathyroid hormone/parathyroid hormone-related peptide receptor (Homo sapiens) (UniProt Q03431); assay: qHTS for PTHR1 Agonists: Optimization Screen against the NCGC LOPAC library (AID 1347079);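 also: GloSensor cAMP luminescence in HEK-293 GP2 cells expressing human PTHR1 with IBMX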
Method in brief: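 HEK-293 GP2 cells, PTHR1 + GloSensor cAMP; 3000 cells/well, o/n. Luciferin + IBMX 0.5mM each (stock), 1 hr 37C. Cpd titration, 1 hr 37C. Lum after 15 min RT. Ctrl M-PTH(1-15) top 10uM.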

[9] = qHTS of pediatric cancer cell lines to identify multiple opportunities for drug repurposing: Primary screen for TC32 cells (AID 1347089); also: nearly all actives have a fitted effect of over 60% in size
Method in brief: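 qHTS, TC32, 48 h drug treatment, CellTiter-Glo luminescence as a proxy for metabolically active cells; primary top concentration 46 µM (MIPE 11-pt, NPC 8-pt); confirmatory 11-pt.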

[10] = qHTS of pediatric cancer cell lines to identify multiple opportunities for drug repurposing: Primary screen for DAOY cells (AID 1347090); also: series mostly up to about 46 µM; nearly all actives have a fitted effect of over 55% in size
Method in brief: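 Cell viability, CellTiter-Glo luminescence; 500-1,000 cells/well, 8- or 11-point titration, 48 h compound exposure at 37 degrees C, 5% CO2. Controls: DMSO neutral, bortezomib 2.3 µM final as positive.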

Measured: Potency

Atrial natriuretic peptide receptor 1 (Homo sapiens), sequence (P16066 whole entry, looked up): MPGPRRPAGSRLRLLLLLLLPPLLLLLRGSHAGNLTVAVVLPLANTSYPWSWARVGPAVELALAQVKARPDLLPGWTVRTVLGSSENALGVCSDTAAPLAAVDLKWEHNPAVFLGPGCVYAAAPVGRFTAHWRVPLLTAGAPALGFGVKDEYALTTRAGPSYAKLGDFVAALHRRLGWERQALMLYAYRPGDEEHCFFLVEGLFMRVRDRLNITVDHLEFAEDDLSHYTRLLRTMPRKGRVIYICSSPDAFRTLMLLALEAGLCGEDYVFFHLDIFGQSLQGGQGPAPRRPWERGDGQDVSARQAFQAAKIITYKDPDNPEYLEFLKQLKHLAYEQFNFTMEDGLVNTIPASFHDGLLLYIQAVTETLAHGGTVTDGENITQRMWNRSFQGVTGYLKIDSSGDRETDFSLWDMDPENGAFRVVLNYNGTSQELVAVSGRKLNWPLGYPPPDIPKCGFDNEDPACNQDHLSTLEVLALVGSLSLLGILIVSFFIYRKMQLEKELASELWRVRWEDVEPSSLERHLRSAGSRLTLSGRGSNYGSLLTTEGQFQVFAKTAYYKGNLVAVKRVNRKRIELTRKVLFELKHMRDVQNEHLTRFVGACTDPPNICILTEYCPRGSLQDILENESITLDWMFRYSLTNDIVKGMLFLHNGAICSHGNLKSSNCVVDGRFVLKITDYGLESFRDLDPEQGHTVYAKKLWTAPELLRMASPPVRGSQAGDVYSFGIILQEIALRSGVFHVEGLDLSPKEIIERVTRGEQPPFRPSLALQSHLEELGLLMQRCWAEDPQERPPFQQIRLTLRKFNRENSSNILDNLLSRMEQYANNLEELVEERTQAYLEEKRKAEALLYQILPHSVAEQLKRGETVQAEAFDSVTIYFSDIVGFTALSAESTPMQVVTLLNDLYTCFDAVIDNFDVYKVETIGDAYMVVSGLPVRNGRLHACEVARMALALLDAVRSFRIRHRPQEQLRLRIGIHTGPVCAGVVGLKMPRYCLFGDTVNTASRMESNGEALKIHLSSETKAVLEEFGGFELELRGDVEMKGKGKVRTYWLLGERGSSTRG
T1 sequence (P78324 whole entry, looked up, the tested form may be a part): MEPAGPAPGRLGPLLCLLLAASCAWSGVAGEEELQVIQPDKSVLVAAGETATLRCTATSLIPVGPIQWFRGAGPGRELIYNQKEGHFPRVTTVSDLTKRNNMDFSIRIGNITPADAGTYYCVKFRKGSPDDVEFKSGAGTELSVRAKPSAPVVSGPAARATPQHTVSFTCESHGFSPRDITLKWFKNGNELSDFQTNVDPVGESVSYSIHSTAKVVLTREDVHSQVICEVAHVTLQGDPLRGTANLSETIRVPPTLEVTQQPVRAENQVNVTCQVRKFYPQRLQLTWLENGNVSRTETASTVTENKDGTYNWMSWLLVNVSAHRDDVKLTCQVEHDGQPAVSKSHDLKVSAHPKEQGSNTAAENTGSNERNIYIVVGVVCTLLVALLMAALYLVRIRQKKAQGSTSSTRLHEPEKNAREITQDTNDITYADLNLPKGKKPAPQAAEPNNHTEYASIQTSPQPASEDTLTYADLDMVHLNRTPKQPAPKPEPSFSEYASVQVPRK
T1 sequence (Q08722 whole entry, looked up, the tested form may be a part): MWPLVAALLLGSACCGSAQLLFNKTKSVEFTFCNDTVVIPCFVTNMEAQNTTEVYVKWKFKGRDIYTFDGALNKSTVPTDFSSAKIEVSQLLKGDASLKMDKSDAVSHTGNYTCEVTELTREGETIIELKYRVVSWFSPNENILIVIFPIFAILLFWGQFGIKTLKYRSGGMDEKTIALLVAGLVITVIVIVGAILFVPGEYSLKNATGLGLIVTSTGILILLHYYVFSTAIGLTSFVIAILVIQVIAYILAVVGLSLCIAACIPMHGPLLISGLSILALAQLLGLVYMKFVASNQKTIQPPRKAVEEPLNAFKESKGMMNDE
Parathyroid hormone/parathyroid hormone-related peptide receptor (Homo sapiens), sequence (Q03431 whole entry, looked up): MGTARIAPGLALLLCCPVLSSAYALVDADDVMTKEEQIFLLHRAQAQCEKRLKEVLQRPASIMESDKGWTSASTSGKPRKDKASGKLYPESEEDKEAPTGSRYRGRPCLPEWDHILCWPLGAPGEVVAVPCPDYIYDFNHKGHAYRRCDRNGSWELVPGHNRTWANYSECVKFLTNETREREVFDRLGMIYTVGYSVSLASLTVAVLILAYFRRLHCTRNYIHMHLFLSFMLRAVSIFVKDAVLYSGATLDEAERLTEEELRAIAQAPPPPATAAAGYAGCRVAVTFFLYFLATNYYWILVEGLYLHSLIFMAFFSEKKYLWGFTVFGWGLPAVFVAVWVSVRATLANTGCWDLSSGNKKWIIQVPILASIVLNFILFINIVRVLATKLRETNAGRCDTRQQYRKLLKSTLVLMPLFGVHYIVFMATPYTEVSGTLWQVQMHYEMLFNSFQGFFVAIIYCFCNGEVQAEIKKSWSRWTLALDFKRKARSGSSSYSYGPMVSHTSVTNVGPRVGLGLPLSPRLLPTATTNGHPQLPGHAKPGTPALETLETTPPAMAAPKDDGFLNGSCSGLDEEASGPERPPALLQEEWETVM
Atrial natriuretic peptide receptor 2 (Homo sapiens), sequence (P20594 whole entry, looked up): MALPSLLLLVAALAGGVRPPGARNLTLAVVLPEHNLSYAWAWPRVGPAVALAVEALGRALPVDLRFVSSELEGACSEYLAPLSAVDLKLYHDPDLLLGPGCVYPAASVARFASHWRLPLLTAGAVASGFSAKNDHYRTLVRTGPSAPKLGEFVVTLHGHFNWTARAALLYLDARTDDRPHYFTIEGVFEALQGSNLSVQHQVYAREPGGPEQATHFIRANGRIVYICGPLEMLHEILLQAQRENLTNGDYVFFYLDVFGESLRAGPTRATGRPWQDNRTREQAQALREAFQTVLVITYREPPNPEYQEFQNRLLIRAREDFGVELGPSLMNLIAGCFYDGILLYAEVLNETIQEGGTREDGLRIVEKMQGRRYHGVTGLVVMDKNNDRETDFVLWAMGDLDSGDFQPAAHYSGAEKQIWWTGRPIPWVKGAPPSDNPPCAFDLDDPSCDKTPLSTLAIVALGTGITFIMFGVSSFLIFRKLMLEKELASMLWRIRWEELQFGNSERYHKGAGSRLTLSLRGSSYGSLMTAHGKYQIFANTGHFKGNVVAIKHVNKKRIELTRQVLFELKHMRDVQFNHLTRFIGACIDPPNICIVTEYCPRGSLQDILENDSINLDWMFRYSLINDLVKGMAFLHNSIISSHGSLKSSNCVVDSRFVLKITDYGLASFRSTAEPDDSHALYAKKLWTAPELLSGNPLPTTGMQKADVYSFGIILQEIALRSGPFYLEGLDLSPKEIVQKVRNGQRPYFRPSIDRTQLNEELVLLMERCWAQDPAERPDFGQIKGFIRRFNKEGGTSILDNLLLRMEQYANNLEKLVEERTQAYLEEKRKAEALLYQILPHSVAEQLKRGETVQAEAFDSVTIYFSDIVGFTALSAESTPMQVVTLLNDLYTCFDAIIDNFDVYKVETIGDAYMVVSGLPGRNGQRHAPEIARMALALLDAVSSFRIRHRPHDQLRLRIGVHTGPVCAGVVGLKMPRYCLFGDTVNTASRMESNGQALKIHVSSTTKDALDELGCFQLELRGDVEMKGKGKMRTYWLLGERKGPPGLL

CN(C)CCC(c1ccccc1)c1ccccn1 (stereo not drawn)
inactive: all assays above

CC(=O)O[C@]1(C(C)=O)CC[C@H]2[C@@H]3C=C(Cl)C4=CC(=O)[C@@H]5C[C@@H]5[C@]4(C)[C@H]3CC[C@@]21C
not listed: [1] | [10]
inactive: all other assays above

O=C1NC(=O)C(c2ccccc2)(c2ccccc2)N1
inactive: all assays above

O=C(NCCN1CCOCC1)c1ccc(Cl)cc1
inactive: all assays above

O=C(O)CCc1nc(-c2ccccc2)c(-c2ccccc2)o1
inactive: all assays above

Clc1ccc(Cn2c(CN3CCCC3)nc3ccccc32)cc1
not listed: [3] | [9]
inactive: all other assays above

CCn1cc(C(=O)O)c(=O)c2ccc(C)nc21
not listed: [9]
inactive: all other assays above

CCN(CC)C(=O)c1ccc(O)c(OC)c1
not listed: [9]
inactive: all other assays above

COc1cccc(-c2cc(=O)c3ccccc3o2)c1N
inactive: [2] | [4] | [5] | [7] | [8]

CCN(CC)CCNC(=O)c1ccc(N)cc1
not listed: [9]
inactive: all other assays above

CCN1CCC[C@H]1CNC(=O)c1cc(S(N)(=O)=O)ccc1OC
inactive: all assays above

From PubChem BioAssay (NCATS)
